This passage reports growth results from PubChem BioAssay (NCI).

Test systems include HCT-15 colon; HT29 colon; SNB-19 CNS; U251 CNS; PC-3 prostate; SK-MEL-5 melanoma; UACC-62 melanoma; LOX IMVI melanoma; SK-MEL-28 melanoma.
Holding throughout (experiment): NCI-60 one-dose screen, 48 h (100 = growth as untreated, 0 = no growth, -100 = all killed)
Common to all, as to conditions: 10 µM unless noted

Each structure is given as a SMILES string. This is part of a sample that, as a whole, favours compounds with a hit. Of some 83,000 tested, about 20% had one in any assay.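 Plates (96-well) were seeded with cells, treated with compound at one concentration, and incubated for 48 hours before percent growth was determined.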 Values without a mark were called inactive. Active and inactive are the calls of the source. The calls were made as follows: active = growth percent below 10; inactive = the rest.

Take `CC(C)(C)n1cc(-c2ccnc(NCCCNS(=O)(=O)c3ccc(Br)cc3)c2)c(-c2cccc(O)c2)n1`: the growth is -47.3% (active) in the test with HCT-15 colon; 1.23% (active) in the test on HT29 colon; 48.7% with SNB-19 CNS; 29.5% in the test on U251 CNS; 16.9% with PC-3 prostate; 15.1% in the test on SK-MEL-5 melanoma. Besides, the values for the growth in the test with UACC-62 melanoma, in the test on LOX IMVI melanoma and in the test with SK-MEL-28 melanoma were 42.9%, -75.6% (active) and -32.1% (active), respectively.

Consider `COc1ccc(/C(C#N)=C/c2cc(OC)c(OC)c(OC)c2)cc1`, for which the growth with HCT-15 colon is 31.1%; in the test with HT29 colon, 9.49% (active); in the test with SNB-19 CNS, 66.3%; with U251 CNS it was 34.4%; in the test with PC-3 prostate it was 43.1%; with SK-MEL-5 melanoma it was 14.8%. The growth is 39% with UACC-62 melanoma, 50.3% in the test on LOX IMVI melanoma and 52.1% in the test on SK-MEL-28 melanoma.

On to `Cc1ccc(C(=O)C2=Cc3cc4ccccc4n3Cc3cnnn32)cc1`, for which the growth was 107% with HCT-15 colon; 106% in the test with HT29 colon; 93% with SNB-19 CNS; 100% with U251 CNS; 87.7% with PC-3 prostate; 93.5% in the test with SK-MEL-5 melanoma. For the same compound, the growth with UACC-62 melanoma was 85.1%; in the test on LOX IMVI melanoma, 110%; in the test on SK-MEL-28 melanoma, 102%.

Take `CC(=O)Oc1csc(N(C(C)=O)c2cccc(C(F)(F)F)c2)n1`: the growth is 94.4% in the test on HCT-15 colon; 102% in the test with HT29 colon; 97.8% with SNB-19 CNS; 88.3% in the test with U251 CNS; 85.6% in the test on PC-3 prostate; 92.1% in the test with SK-MEL-5 melanoma. For the same compound, the growth is 89.2% in the test with UACC-62 melanoma, 92.3% with LOX IMVI melanoma and 103% with SK-MEL-28 melanoma.

Take `COc1ccc(C2CC(c3ccc(OC)cc3OC)=NN2c2ccc(S(N)(=O)=O)cc2)cc1` (configuration not stated): the growth is 75% in the test on HCT-15 colon; 71.8% in the test with HT29 colon; 85.7% in the test with SNB-19 CNS; 79.3% with U251 CNS; 56% in the test with PC-3 prostate; 91.6% with SK-MEL-5 melanoma. In addition, the values for the growth in the test on UACC-62 melanoma, with LOX IMVI melanoma and with SK-MEL-28 melanoma were 77.2%, 101% and 125%, respectively.

As to `Cc1ccc(C(=O)NCCCNc2nccc(-n3ccc4cccnc43)n2)cc1`, the growth in the test on HCT-15 colon was 102%; in the test on HT29 colon it was 106%; with SNB-19 CNS, 90.6%; with U251 CNS, 93.2%; in the test on PC-3 prostate, 97.8%; in the test with SK-MEL-5 melanoma, 99.5%. The growth was 102% in the test on UACC-62 melanoma, 97% in the test with LOX IMVI melanoma and 106% in the test with SK-MEL-28 melanoma.

Consider `Cc1ccc(S(=O)(=O)NCCNc2nccc(-c3c(-c4ccc(O)cc4)nc4sccn34)n2)cc1`, for which the growth with HCT-15 colon is 99.1%; in the test on HT29 colon, 78.9%; with SNB-19 CNS, 113%; in the test on U251 CNS it was 104%; in the test with PC-3 prostate, 86.5%; with SK-MEL-5 melanoma, 94.5%. Besides, the results for the growth in the test with UACC-62 melanoma, in the test with LOX IMVI melanoma and with SK-MEL-28 melanoma were 91.4%, 95.7% and 114%, respectively.

Consider `COc1ccc(N=Cc2c(O)ccc3c2oc2cc(Cl)c(O)c(Cl)c23)cc1`, for which the growth in the test with HCT-15 colon is 86.6%; in the test with HT29 colon, 105%; in the test on SNB-19 CNS, 104%; with U251 CNS, 87.8%; in the test with PC-3 prostate it was 103%; in the test with SK-MEL-5 melanoma it was 96.3%. In addition, the growth was 84.2% in the test on UACC-62 melanoma, 64.5% with LOX IMVI melanoma and 141% in the test on SK-MEL-28 melanoma.

`Cc1ccc2ccccc2c1C[n+]1ccccc1`: the growth in the test with HCT-15 colon is 107%; in the test on HT29 colon, 92%; in the test on SNB-19 CNS, 101%; with U251 CNS, 83.6%; in the test on PC-3 prostate, 83.4%; with SK-MEL-5 melanoma, 110%. For the same compound, the growth was 99.8% in the test with UACC-62 melanoma, 94.5% with LOX IMVI melanoma and 110% with SK-MEL-28 melanoma.

With `COc1ccc2[nH]c(=O)c(/C=N/Nc3nc(-c4ccccc4)cs3)c(O)c2c1`, the growth in the test with HCT-15 colon was 20.5%; in the test on HT29 colon, 70.2%; in the test with SNB-19 CNS it was 75.4%; in the test on U251 CNS, 44.3%; with PC-3 prostate, 58.9%; in the test with SK-MEL-5 melanoma, 65.2%. Moreover, the growth with UACC-62 melanoma was 62.7%; with LOX IMVI melanoma, 60%; in the test with SK-MEL-28 melanoma it was 76%.

Take `CCOC(=O)CC(=O)OC`: the growth in the test on HCT-15 colon is 102%; with HT29 colon it was 96.5%; in the test with SNB-19 CNS, 96.3%; with U251 CNS it was 101%; in the test on PC-3 prostate, 95.3%; with SK-MEL-5 melanoma, 100%. For the same compound, the growth was 104% in the test with UACC-62 melanoma, 100% with LOX IMVI melanoma and 104% in the test with SK-MEL-28 melanoma.

With `O=C(/C=C/c1c[nH]c2ccccc12)c1ccc(O)c(CN2CCN(c3ccc(F)cc3)CC2)c1`, the growth in the test with HCT-15 colon is 93.5%; in the test on HT29 colon, 99%; in the test on SNB-19 CNS, 94.1%; in the test with U251 CNS it was 93.7%; with PC-3 prostate it was 84.7%; in the test on SK-MEL-5 melanoma it was 100%. The growth in the test on UACC-62 melanoma is 101%; with LOX IMVI melanoma, 96.1%; with SK-MEL-28 melanoma it was 107%.

In the case of `COc1cc(/C=C/C(=O)/C=C/c2cc(OC)c3c(c2)OCO3)cc2c1OCO2`, the growth was 69.1% with HCT-15 colon; 6.92% (active) in the test on HT29 colon; 80.3% with SNB-19 CNS; 45.1% with U251 CNS; 83.7% in the test on PC-3 prostate; 80.9% in the test on SK-MEL-5 melanoma. The growth in the test with UACC-62 melanoma is 75.1%; with LOX IMVI melanoma, 54%; with SK-MEL-28 melanoma, 119%.

With `COC1=C(OC)C(=O)C(CCCCCCCCCC[P+](c2ccccc2)(c2ccccc2)c2ccccc2)=C(C)C1=O`, the growth in the test on HCT-15 colon is -3.39% (active); in the test on HT29 colon it was -10.6% (active); with SNB-19 CNS, -53.1% (active); with U251 CNS, -27.2% (active); in the test on PC-3 prostate, -12.7% (active); with SK-MEL-5 melanoma it was -100% (active). Further, the growth with UACC-62 melanoma is -93% (active); in the test on LOX IMVI melanoma, -89.6% (active); in the test with SK-MEL-28 melanoma it was -86.1% (active).

With `O=C1CS/C(=N\Nc2cc(=O)[nH]c3ccccc23)N1c1ccccc1`, the growth in the test with HCT-15 colon is 94.5%; with HT29 colon it was 98.6%; with SNB-19 CNS, 90.7%; in the test on U251 CNS, 95%; with PC-3 prostate, 80.9%; in the test with SK-MEL-5 melanoma it was 96.2%. For the same compound, the growth in the test with UACC-62 melanoma was 85.5%; in the test with LOX IMVI melanoma, 88.2%; in the test with SK-MEL-28 melanoma, 111%.

For the compound `O=C1NN(C(=O)c2ccc(Cl)cc2)C(c2ccccc2)=N/C1=C\c1ccc(F)cc1`, the growth is 72.4% with HCT-15 colon; 97.4% in the test on HT29 colon; 78.8% in the test on SNB-19 CNS; 40.1% with U251 CNS; 81.4% with PC-3 prostate; 88.1% with SK-MEL-5 melanoma. Moreover, the figures for the growth in the test on UACC-62 melanoma, in the test on LOX IMVI melanoma and with SK-MEL-28 melanoma were 74%, 88.3% and 107%, respectively.

Regarding `O=C(NCCNc1nccc(-n2ccc3cccnc32)n1)c1ccc(C(F)(F)F)cc1`, the growth in the test with HCT-15 colon is 104%; in the test with HT29 colon, 113%; with SNB-19 CNS, 104%; in the test with U251 CNS it was 99.8%; in the test on PC-3 prostate, 102%; in the test with SK-MEL-5 melanoma it was 101%. Further, the growth is 94.6% in the test on UACC-62 melanoma, 99.4% with LOX IMVI melanoma and 105% in the test with SK-MEL-28 melanoma.

Take `CC(C)(C)NCCC(O)c1cc2c(Cl)cc(Cl)cc2c2cc(C(F)(F)F)ccc12` (configuration not stated): the growth in the test on HCT-15 colon was -70.5% (active); in the test on HT29 colon it was -80.3% (active); in the test with SNB-19 CNS it was -70.9% (active); in the test on U251 CNS it was -94.2% (active); in the test with PC-3 prostate, -92.3% (active); with SK-MEL-5 melanoma, -63.2% (active). The growth is -77.3% (active) in the test with UACC-62 melanoma, -70.7% (active) in the test on LOX IMVI melanoma and -91.6% (active) in the test on SK-MEL-28 melanoma.
